Measurements reported in PubChem BioAssay AID435003 (Sanford-Burnham Center for Chemical Genomics, 2010).
Screen size: about 330,000 compounds; about 1,700 (0.52%) were called active. Cut-off read from the data, not from the text of the source: active = inhibition above about 50%; inactive = the rest. For the sample, actives were picked, then their nearest neighbours and some compounds at random.

Experiment: inhibitors of induced NF-kB luciferase reporter, primary screen, TCR NF-kB activation inhibitor project, cell-based, luminescence, uHTS (AID 435003)
Settings: Jurkat, PMA/ionomycin-induced NF-kB luciferase reporter, at 4 µM, hits give high values

| Structure (SMILES) | inhibition |
| --- | --- |
| COc1ccccc1NS(=O)(=O)c1ccc(C(=O)N2CCN(c3ccccc3O)CC2)cc1 | -3.42% (inactive) |
| O=C(Nc1cccc(S(=O)(=O)N2CCCCC2)c1)c1cncc(Br)c1 | -9.4% (inactive) |
| Cc1ccc2c(=O)oc(N(C)C)nc2c1 | 1.31% (inactive) |
| CN(C)C(CNC(=O)c1ccc(S(=O)(=O)NCc2ccco2)cc1)c1ccccc1 (stereo not given) | -19.3% (inactive) |
| CCCCC(=O)Nc1ccc2c(c1)C(=O)NC2=O | 7.09% (inactive) |
| Cc1cccc(N(C)C(=O)c2cc3c(=O)[nH]c4ccc(C)cc4c3s2)c1 | 65.1% (active) |
| Cc1cc(=O)[nH]c(Nc2cccc(Br)c2)n1 | 12.3% (inactive) |
| COC(=O)c1ccc(C(=O)Nc2cc(Cl)ccc2Cl)cc1NC(=O)c1ccccc1C | -2.99% (inactive) |
| COc1ccc(NC(=O)N(C)C[C@H]2Oc3ccc(NC(=O)C4CC4)cc3C(=O)N([C@H](C)CO)C[C@@H]2C)cc1 | -11.5% (inactive) |
| CCN(CC)CCn1cnc2c1c(=O)[nH]c(=O)n2Cc1ccccc1 | -2.97% (inactive) |
| COc1ccc(-c2cc(C(F)(F)F)n3nc(C(=O)N4CCOCC4)c(Cl)c3n2)cc1 | -15.4% (inactive) |
| Cc1ccc(S(=O)(=O)C2(S(=O)(=O)c3ccc(C)cc3)CCCC2)cc1 | 59.5% (active) |
| O=C(O)/C=C/C(=O)NNc1ccc([N+](=O)[O-])cc1 | 9.38% (inactive) |
| COc1ccc(NC(=O)CN2C(=O)COc3ccc(S(=O)(=O)N4CCOCC4)cc32)c(OC)c1 | 0.923% (inactive) |
| CCCNC(=O)OC[C@H]1O[C@H](CCO/N=C/[C@@H](NS(=O)(=O)c2ccc(C)cc2)[C@H](C)/C=C/CC(=O)OC)C=C[C@@H]1Oc1ccc(OC)cc1 | 8.93% (inactive) |
| Oc1ccc(/C=N/Nc2ccc(C(F)(F)F)cn2)cc1O | 59.5% (active) |
| C=CCn1c(C)cc(C2=NNC(=NCC)SC2)c1C | 67.2% (active) |
| COc1ccccc1N1CCN(C(=O)c2cc(=O)c3cc(C)ccc3o2)CC1 | 19.9% (inactive) |
| O=C(CN1C(=O)c2ccccc2S1(=O)=O)NC1CCCCC1 | -1.51% (inactive) |
| COc1ccc(N2CC(NS(=O)(=O)c3ccc4ccccc4c3)CC2=O)cc1 (stereo not given) | 4% (inactive) |
| COc1ccc(C(=O)COC(=O)C(O)c2ccccc2)c(OC)c1 (stereo not given) | 0.0915% (inactive) |
| Cc1cc(Cl)ccc1NC(=S)N1CCC(C(N)=O)(N2CCCCC2)CC1 | 5.02% (inactive) |
| COc1ccc(C(C)=O)cc1CSc1nc2nc(C)cc(C)n2n1 | 5.26% (inactive) |

| Structure (SMILES) | inhibition |
| --- | --- |
| N#Cc1ccccc1S(=O)(=O)N1CCN(C(=O)c2cc(-c3ccccc3)nn2-c2ccccc2)CC1 | 2.19% (inactive) |
| Cc1cc(N/N=C\c2ccc(Br)cc2)nc(-n2nc(C)cc2C)n1 | 27.2% (inactive) |
| Cc1ccc(NC(=O)NNC(=O)c2sccc2-n2cccc2)cc1 | 6.7% (inactive) |
| CC[C@]1(O)CC2CN(CCc3c([nH]c4ccccc34)[C@@](C(=O)OC)(c3cc4c(cc3OC)N(C=O)[C@H]3[C@@](O)(C(=O)OC)[C@H](OC(C)=O)[C@]5(CC)C=CCN6CC[C@]43[C@@H]65)C2)C1 (stereo not given in full) | 71.2% (active) |
| CCOc1ccc2[nH]c3nc(SCC(=O)NC4CCCC4)nnc3c2c1 | 59% (active) |
| CCCNC(=O)c1cnc(-c2ccccc2)nc1-c1ccccc1 | 17.2% (inactive) |
| CCc1nc(Nc2ccc(NC(C)=O)cc2)c2oc3ccccc3c2n1 | -24.7% (inactive) |
| O=C1CC[C@H](O)CCN1[C@H](CSc1ccc(Br)cc1)Cc1ccccc1 | -3.24% (inactive) |
| O=c1[nH]snc1-c1c(Cl)cccc1Cl | 11.2% (inactive) |
| O=C(c1c(F)cccc1Cl)N1CCN(S(=O)(=O)c2ccc3c(c2)OCCCO3)CC1 | -0.00048% (inactive) |
| NC(N)=N/N=C/c1ccc(OCc2ccc(Cl)cc2Cl)cc1 | 59% (active) |
| Cc1ccc(-c2cc(=O)c3ccc(F)cc3[nH]2)cc1 | 14.5% (inactive) |
| O=C(Nc1ccc(Br)cc1)c1cccc(NC(=O)C2C3CC4OC(=O)C2C4C3)c1 (stereo not given) | -6.94% (inactive) |
| COc1ccccc1N1CCN(C(=O)c2c(-c3c(Cl)cccc3Cl)noc2C)CC1 | -3.34% (inactive) |
| CCC(C)NC(=O)C1c2ccccc2C(=O)N1Cc1ccccc1 (stereo not given) | -0.632% (inactive) |
| CC[n+]1cc(C)ccc1/C=C/c1ccc(N(C)C)cc1 | 84.4% (active) |
| CCC(C)n1[nH]c(=O)cc1N (stereo not given) | 6.5% (inactive) |
| OCCNCc1cccc(OCc2ccccc2Cl)c1 | 4.83% (inactive) |
| Cc1ccsc1-c1nc(CSCC(=O)NCCN2CCCC2)c(C)o1 | -7.15% (inactive) |
| O=C(Nc1ccccc1Cl)/C(Cl)=C(\Cl)S(=O)c1ccccc1 (stereo not given) | 100% (active) |
| Nc1c(-c2ccc(F)cc2)cnn1C1CCS(=O)(=O)C1 (stereo not given) | -7.3% (inactive) |
| COc1ccc(Nc2ncnc3ccc(Br)cc23)c(OC)c1 | 59.8% (active) |
| COC(=O)Cc1[nH]n(-c2nc3ccccc3s2)c(=O)c1C(C)=Nc1ccc(OC)cc1 | 60.8% (active) |

| Structure (SMILES) | inhibition |
| --- | --- |
| CCOc1ccc(N=C2NC(=O)S/C2=C\c2ccc(O)cc2)cc1 | 11.9% (inactive) |
| CC1(C)CN(c2ccc(-c3ccnc4ncnn34)cc2)C1=O | -3.78% (inactive) |
| O=C1c2ccccc2C(Nc2ccc3c(c2)OCCO3)N1Cc1ccco1 (stereo not given) | 4.45% (inactive) |
| CCCC(=O)Nc1nc2ccc(NC(=O)c3cccnc3)cc2s1 | 40.8% (inactive) |
| COc1cc([C@H](Cc2ccccc2)NC(C)=O)oc(=O)c1 | 8.38% (inactive) |
| O=C1C=C(c2ccc(Cl)cc2)C(=O)N1Nc1ccccc1 | 13.6% (inactive) |
| CC(C)(C)c1ccc(Oc2ccc(N)cc2)cc1 | 84.9% (active) |
| Cc1c(C)c(C)c(S(=O)(=O)N2CCC3(CC2)OCCO3)c(C)c1C | -2.3% (inactive) |
| Cc1ccc(O)c(NC(=O)c2cc(-c3ccco3)on2)c1 | 96.2% (active) |
| COc1ccccc1CCNC(=O)C(=O)NCCC1CCCCN1S(=O)(=O)c1cccs1 (stereo not given) | 11.1% (inactive) |
| CCOc1ccccc1-c1nc(CN2CCC(C(=O)N3CCOCC3)CC2)c(C)o1 | 1.89% (inactive) |
| O=S(=O)(c1ccc(Sc2nnc3ccccn23)nc1)N1CCOCC1 | -12% (inactive) |
| C=CCOc1cccc(C2NC(=O)c3ccccc3O2)c1 (stereo not given) | 3.44% (inactive) |
| Cc1cc(/C=N/n2cnnc2)c(C)n1-c1ccc2ncccc2c1 | 9.47% (inactive) |
| O=C(NNC(=O)C1CCCC1)c1ccc(F)cc1 | -13.7% (inactive) |
| COCCNC(=O)c1ccc(Cn2c(SCC(=O)NCC3CCCO3)nc3ccc(Br)cc3c2=O)cc1 (stereo not given) | 23.7% (inactive) |
| Cc1ccc(O)c(NC(=O)COc2cc(C)ccc2C)c1 | 61.3% (active) |
| COc1ccc(/C(C)=N\NC(=O)c2ccc(-c3ccccc3)cc2)c(F)c1 | -14.4% (inactive) |
| Cc1cccc(C)c1NC(=O)CNC(=O)C1CCCC1 | -3.97% (inactive) |
| COC(=O)C1=NNC2(c3ccc(C)cc3)C(=O)N(c3cccc(C)c3C)C(=O)C12 (stereo not given) | -13.7% (inactive) |
| C/C(CC(O)(/C=N/O)c1ccccc1)=N\O (stereo not given) | -6.87% (inactive) |
| O=C(Nc1ccccc1C(F)(F)F)c1cc(-c2ccc(O)cc2)on1 | -35.1% (inactive) |
| CC(=O)c1cc(-c2ccccc2)[nH]c1N1CCCC1 | 8.23% (inactive) |

| Structure (SMILES) | inhibition |
| --- | --- |
| Oc1c(Br)cccc1/C=N/Nc1c(F)c(F)c(F)c(F)c1F | 2.14% (inactive) |
| Cc1cc(-c2ccc(C)c(S(=O)(=O)NCCCN(Cc3ccccc3)C(C)C)c2)on1 | 9.13% (inactive) |
| CC(C)(C)NS(=O)(=O)NC(=O)C1=C(N2CCCC2)COC1=O | -4.98% (inactive) |
| O=C(c1ccc(OC2CCN(C(=O)c3cccnc3)CC2)cc1)N1CCCCCC1 | -2.83% (inactive) |
| CCN(CC)c1ccc(/C=N/NC(=O)c2cnccn2)c(O)c1 | 59.3% (active) |
| O=C(CSc1nnc2c(n1)[nH]c1ccccc12)NC1CCCCC1 | 21.2% (inactive) |
| CC(C)CC(=O)Nc1nnc(S(=O)(=O)N(C)c2ccc(Cl)cc2)s1 | 1.22% (inactive) |
| Cc1cc(=O)oc2cc(OCCC[n+]3ccccc3)ccc12 | 3.92% (inactive) |
| CC(C)c1ccc(S(=O)(=O)N2CCN(C(=O)c3ccc(N4CCCC4)c([N+](=O)[O-])c3)CC2)cc1 | 7.91% (inactive) |
| COc1ccc(C2=NN(c3nc4ccccc4s3)C(=O)C2)cc1 | -52% (inactive) |
| COc1ccc(C(=O)NCC(=O)N/N=C/c2ccc([N+](=O)[O-])o2)cc1OC | 8.93% (inactive) |
| CCc1sc(C(=O)N2CCN(CC(=O)Nc3cccc(F)c3)CC2)cc1C | -11.7% (inactive) |
| Cc1ccc(S(=O)(=O)c2nc(-c3cccs3)oc2NCc2cccnc2)cc1 | -3.33% (inactive) |
| CCCC(C(=O)NC1CCCC1)N(C(=O)Cn1nnc(-c2ccc(C)o2)n1)c1cccc(O)c1 (stereo not given) | 7.15% (inactive) |
| CC1Sc2ccc(S(=O)(=O)CCC(=O)NCc3ccccc3Cl)cc2NC1=O (stereo not given) | 7.46% (inactive) |
| Cc1cc(=O)oc2cc(OCC3CC(c4ccccc4Cl)=NO3)ccc12 (stereo not given) | 80.2% (active) |
| CCSC1=C(C#N)C(=O)n2c1cc1c2CCCC1 | 3.71% (inactive) |
| COc1ccc(NC(=O)c2nc(-n3nc(C)cc3C)ccc2Cl)cc1Cl | -8.27% (inactive) |
| CCCC(=O)Nc1nc2ccc(NC(=O)c3c(F)c(F)c(OC)c(F)c3F)cc2s1 | 57.8% (active) |
| NS(=O)(=O)c1ccc(CCNS(=O)(=O)c2cccc3cccnc23)cc1 | -18.6% (inactive) |
| NS(=O)(=O)c1ccc(N=Cc2ccc(Br)s2)cc1 | 3.07% (inactive) |
